Results reported in PubChem BioAssay AID1159580 (chemical genetic matrix, 2015).
Values joined by “and” are separate entries in the source; they are usually repeats but may differ in a detail not shown here. Equal values may be shown once. About 2,000 (36%) of roughly 5,500 compounds were called active. Inconclusive results (about 18%) are left out. Cut-off read from the data, not from the text of the source: active = normalized growth mostly below about 0.91 (no sharp cut-off); inconclusive = no clear call, values can overlap the other calls; inactive = mostly above about 0.92. The list shows a part of the results.

Experiment: chemical genetic growth profiling, strain panel (AID 1159580);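 note: tested at 20 µM; growth read once vehicle control cultures reached saturation at 30 °C; 1 = growth at the plate median or of vehicle wells; lower values mean less growth of the strain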
Details: S. cerevisiae deletion strains, growth OD

Measured: normalized growth

O=c1cc(-c2ccc(O)cc2)oc2cc(O[C@@H]3O[C@H](CO)[C@@H](O)[C@H](O)[C@H]3O)cc(O)c12
inactive: locus YAL021C, strain ccr4, active compounds read low 0.975 | locus YAL026C, strain drs2, active compounds read low 1.02 | locus YAL030W, strain snc1, active compounds read low 1.01 | locus YBL061C, strain skt5, active compounds read low 1.01 | locus YBR009C, strain hhf1, active compounds read low 0.995 | locus YBR021W, strain FUR4, active compounds read low 0.953 | locus YBR023C, strain chs3, active compounds read low 0.995 | locus YBR171W, strain sec66, active compounds read low 1.02 | locus YBR229C, strain ROT2, active compounds read low 0.983 | locus YBR231C, strain swc5, active compounds read low 1.04 | locus YBR279W, strain paf1, active compounds read low 1 | locus YCL011C, strain gbp2, active compounds read low 0.992 | locus YCL016C, strain dcc1, active compounds read low 0.983 | locus YCL029C, strain bik1, active compounds read low 0.973 | locus YCL069W, strain vba3, active compounds read low 1 | locus YCR088W, strain abp1, active compounds read low 1 | locus YDL005C, strain med2, active compounds read low 1.03 | locus YDL035C, strain GPR1, active compounds read low 0.999 | locus YDL040C, strain nat1, active compounds read low 0.998 | locus YDL074C, strain BRE1, active compounds read low 0.974 | locus YDL101C, strain DUN1, active compounds read low 0.986 | locus YDL185W, strain tfp1, active compounds read low 0.968 | locus YDL192W, strain arf1, active compounds read low 0.976 | locus YDR001C, strain nth1, active compounds read low 1.01 | locus YDR069C, strain doa4, active compounds read low 1.01 | locus YDR101C, strain arx1, active compounds read low 0.981 | locus YDR137W, strain rgp1, active compounds read low 1.01 | locus YDR150W, strain NUM1, active compounds read low 0.988 | locus YDR159W, strain sac3, active compounds read low 1.06 | locus YDR162C, strain NBP2, active compounds read low 1.02 | locus YDR195W, strain ref2 1.01 | locus YDR297W, strain sur2, active compounds read low 1.02 | locus YDR318W, strain mcm21, active compounds read low 0.986 | locus YDR334W, strain swr1, active compounds read low 1.01 | locus YDR335W, strain msn5, active compounds read low 1 | locus YDR388W, active compounds read low 0.973 | locus YDR392W, strain spt3, active compounds read low 0.935 | locus YDR502C, strain sam2, active compounds read low 0.982 | locus YEL003W, strain gim4, active compounds read low 1.02 | locus YEL037C, strain rad23, active compounds read low 1.01 | locus YEL061C, strain CIN8 (second series), active compounds read low 1 | locus YEL061C, strain CIN8, active compounds read low 0.99 | locus YER015W, strain faa2, active compounds read low 0.993 | locus YER016W, strain bim1, active compounds read low 1.01 | locus YER110C, active compounds read low 0.995 | locus YER111C, strain swi4, active compounds read low 1.01 | locus YER155C, strain BEM2 (second series), active compounds read low 1.05 | locus YER155C, strain BEM2, active compounds read low 0.98 | locus YER167W, strain BCK2, active compounds read low 0.967 | locus YFR010W, strain ubp6, active compounds read low 1.02 | locus YGL078C, strain dbp3, active compounds read low 0.984 | locus YGL086W, strain mad1, active compounds read low 0.978 | locus YGL167C, strain pmr1, active compounds read low 1 | locus YGL173C, strain kem1, active compounds read low 1.03 | locus YGL227W, strain vid30, active compounds read low 1.01 | locus YGL240W, strain doc1, active compounds read low 1.02 | locus YGL248W, strain PDE1, active compounds read low 1 | locus YGL253W, strain hxk2, active compounds read low 1.01 | locus YGR078C, strain PAC10, active compounds read low 0.999 | locus YGR135W, strain pre9, active compounds read low 0.973 | locus YGR252W, strain gcn5, active compounds read low 0.974 | locus YHR013C, strain ard1, active compounds read low 0.994 | locus YHR027C, strain rpn1, active compounds read low 1.01 | locus YHR030C, strain SLT2, active compounds read low 0.986 and 1.05 | locus YHR079C, strain IRE1 (second series), active compounds read low 0.971 | locus YHR079C, strain IRE1, active compounds read low 1.03 | locus YHR094C, strain hxt1, active compounds read low 0.972 | locus YHR129C, strain ARP1, active compounds read low 0.988 | locus YHR142W, strain chs7, active compounds read low 1 | locus YHR200W, strain rpn10, active compounds read low 0.957 | locus YIL066C, strain RNR3, active compounds read low 0.979 | locus YIL073C, strain SPO22, active compounds read low 0.969 | locus YIL125W, strain kgd1, active compounds read low 0.974 | locus YIR030C, strain dcg1, active compounds read low 0.987 | locus YJL092W, strain hpr5, active compounds read low 1 | locus YJL095W, strain BCK1 (second series), active compounds read low 1.02 | locus YJL095W, strain BCK1, active compounds read low 1.02 | locus YJL115W, strain asf1, active compounds read low 1.01 | locus YJL129C, strain trk1, active compounds read low 1 | locus YJL134W, strain LCB3, active compounds read low 0.983 | locus YJL154C, strain vps35, active compounds read low 1.01 | locus YJL164C, strain tpk1, active compounds read low 0.979 | locus YJL166W, strain qcr8, active compounds read low 1.01 | locus YJL168C, strain set2, active compounds read low 0.995 | locus YJL187C, strain SWE1 (second series), active compounds read low 0.998 | locus YJR043C, strain POL32, active compounds read low 0.995 | locus YJR066W, strain TOR1, active compounds read low 0.998
